# Active and inactive are the calls of the source. Rule for the calls: active = hit-call score of the fitted dose curve at least 0.9, where 1 is the maximum; inactive = score below 0.9.
# Read-out: Intercellular Adhesion Molecule 1 (ICAM1), ICAM1 (gene 3383)
# Experiment: LTEA_HepaRG_ICAM1: Life Technologies and Expression Analysis (LTEA) Assay for Intercellular Adhesion Molecule 1 (ICAM1) using HepaRG (AID 2283507)
# Conditions: mRNA level, 48 h; actives raise or lower the signal
# Procedure, shortened: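 Differentiated human HepaRG cells in serum-free induction medium exposed 48 h in duplicate to 8 half-log concentrations (top 100 uM, 0.5% DMSO). ICAM1 mRNA quantified by TaqMan qRT-PCR, normalized to ACTB, GAPDH and POLR2A; bidirectional fitting versus DMSO.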
Compound,outcome,AC50
CCCCC(CC)COC(=O)CCCCCCCC(=O)OCC(CC)CCCC (centres undefined),inactive,–
C=CCc1ccc(OC)c(OC)c1,inactive,–
CC(=O)O,inactive,–
CC(C)(O)c1ccc(CNC(=O)c2cccnc2Oc2ccc(F)cc2)cc1,inactive,–
NC1CCCCC1,inactive,–
CC(=O)O[C@]1(C(C)=O)CC[C@H]2[C@@H]3C=C(Cl)C4=CC(=O)[C@@H]5C[C@@H]5[C@]4(C)[C@H]3CC[C@@]21C,inactive,–
O=C(NS(=O)(=O)/C=C/c1cccs1)c1ccc(F)cc1Br,inactive,–
O=C(O)c1cccnc1,inactive,–
O=C(Oc1ccccc1)c1cccc(C(=O)Oc2ccccc2)c1,inactive,–
CCCC(=O)O,inactive,–
COC(=O)CCC(=O)OC,inactive,–
CC(=O)OCC(COC(C)=O)OC(C)=O,inactive,–
O=C1CCCCC1,inactive,–
CC(COCC(C)OC(=O)c1ccccc1)OC(=O)c1ccccc1 (centres undefined),inactive,–
CC(C)COC(=O)CCCCC(=O)OCC(C)C,inactive,–
CC(C)c1cccc(C(C)C)c1,inactive,–
C/C=C/c1ccc(OC)cc1,inactive,–
CN(C)CCCN(C)CCCN(C)C,inactive,–
CCOCCOCCO,inactive,–
CCCCC(CC)COP(=O)(OCC(CC)CCCC)OCC(CC)CCCC (centres undefined),inactive,–
CCCCCCCCCCCCCCCCO,inactive,–
CC(N)=O,inactive,–
CCCCCCC(CCCCCCCCCCC(=O)OCC(COC(C)=O)OC(C)=O)OC(C)=O (centres undefined),inactive,–
NC(=Nc1ccccc1)Nc1ccccc1,inactive,–
Cc1cn([C@H]2C=C[C@@H](CO)O2)c(=O)[nH]c1=O,inactive,–
CCCCCCCC(=O)OC,inactive,–
CCCCC(CC)CO (centres undefined),inactive,–
O=C(N[C@@H](c1ccccc1)[C@@H]1CCCCN1)c1cccc(C(F)(F)F)c1Cl,–,61.9 µM (active)
CCN(CC)CCOc1ccc(C(=C(Cl)c2ccccc2)c2ccccc2)cc1,–,77.1 µM (active)

# Source: PubChem BioAssay (EPA / NIEHS)
